Measured values published in PubChem BioAssay.
Active and inactive are the calls of the source.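 Rule for the calls, unless noted: active = mean z-score across replicates of 1.96 or higher in either the MELAS or the Rieske mutant cell line; inactive = the rest.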 Where a SMILES comes first, the peptide text is derived from it. Bridges are numbered along the chain shown (N, C = ends). [ ]: non-standard residue; d: D form. The star is where a group is joined. Heptanoyl(5-Me) = CCC(C)CCCC(=O)*; Dab = NCC[C@H](N)C(=O)O

Columns and labels:
[1] = phospholipid biosynthesis inhibitors in animal cells, primary screen, cell-based, LOPAC library, screen 4 (AID 1347384; call rule not given here); conditions: phospholipid biosynthesis inhibition screen, at 10 µM
[2] = survival rescue of mitochondrial mutant cells in low glucose, primary screen, MELAS cybrids, Rieske KO mouse fibroblasts, CellTiter-Glo (AID 1508586);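 note: z relative to plate mean and SD of compound and empty wells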
[3] = target: NAD(+) hydrolase SARM1 (Homo sapiens) (UniProt Q6SZW1); experiment: SARM1 TIR NADase inhibitors, cell lysate, NAD-Glo luminescence (AID 1508614;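 active = compound whose remaining NAD level is above about 45 nM, limit read from the data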;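 note: higher remaining NAD means stronger inhibition of SARM1 NADase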); conditions: SAM-TIR HEK293T lysate NADase, at 1 µM, stronger effect = higher value
NAD(+) hydrolase SARM1 (Homo sapiens), sequence (Q6SZW1 whole entry, looked up, the tested form may be a part): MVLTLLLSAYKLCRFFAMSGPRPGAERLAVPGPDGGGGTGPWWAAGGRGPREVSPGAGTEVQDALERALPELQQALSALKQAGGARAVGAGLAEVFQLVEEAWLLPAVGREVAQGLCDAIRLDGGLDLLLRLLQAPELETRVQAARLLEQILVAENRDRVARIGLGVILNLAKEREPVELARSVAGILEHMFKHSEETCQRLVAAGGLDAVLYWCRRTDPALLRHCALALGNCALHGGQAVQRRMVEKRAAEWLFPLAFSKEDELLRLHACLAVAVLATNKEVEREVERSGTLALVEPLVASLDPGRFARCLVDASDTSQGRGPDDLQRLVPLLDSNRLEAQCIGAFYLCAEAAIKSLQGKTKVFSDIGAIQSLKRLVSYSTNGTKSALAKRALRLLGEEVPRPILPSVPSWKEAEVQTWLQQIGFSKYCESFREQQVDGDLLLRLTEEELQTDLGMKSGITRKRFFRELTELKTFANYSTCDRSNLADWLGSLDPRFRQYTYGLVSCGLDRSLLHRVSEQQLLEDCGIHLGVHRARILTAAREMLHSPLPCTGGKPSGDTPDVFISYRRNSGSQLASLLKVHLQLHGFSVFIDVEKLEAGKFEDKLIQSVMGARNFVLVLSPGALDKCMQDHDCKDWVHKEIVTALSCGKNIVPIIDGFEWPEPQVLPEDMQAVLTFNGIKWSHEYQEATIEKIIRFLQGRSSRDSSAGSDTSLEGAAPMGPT

[4] = target: Mitogen-activated protein kinase 7 (Homo sapiens) (UniProt Q13164); experiment: ERK5 transactivation activators in reporter cells, primary screen, cell-based, HTS (AID 1508626;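 active = luciferase signal above three times the same-plate solvent-only control wells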;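 note: luciferase driven by Gal4-ERK5 fusion binding five Gal4 sites before minimal TATA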); conditions: HeLa Gal4-ERK5 transactivation, 18 h, at 5 µM, stronger effect = higher value
Mitogen-activated protein kinase 7 (Homo sapiens), sequence (Q13164 whole entry, looked up, the tested form may be a part): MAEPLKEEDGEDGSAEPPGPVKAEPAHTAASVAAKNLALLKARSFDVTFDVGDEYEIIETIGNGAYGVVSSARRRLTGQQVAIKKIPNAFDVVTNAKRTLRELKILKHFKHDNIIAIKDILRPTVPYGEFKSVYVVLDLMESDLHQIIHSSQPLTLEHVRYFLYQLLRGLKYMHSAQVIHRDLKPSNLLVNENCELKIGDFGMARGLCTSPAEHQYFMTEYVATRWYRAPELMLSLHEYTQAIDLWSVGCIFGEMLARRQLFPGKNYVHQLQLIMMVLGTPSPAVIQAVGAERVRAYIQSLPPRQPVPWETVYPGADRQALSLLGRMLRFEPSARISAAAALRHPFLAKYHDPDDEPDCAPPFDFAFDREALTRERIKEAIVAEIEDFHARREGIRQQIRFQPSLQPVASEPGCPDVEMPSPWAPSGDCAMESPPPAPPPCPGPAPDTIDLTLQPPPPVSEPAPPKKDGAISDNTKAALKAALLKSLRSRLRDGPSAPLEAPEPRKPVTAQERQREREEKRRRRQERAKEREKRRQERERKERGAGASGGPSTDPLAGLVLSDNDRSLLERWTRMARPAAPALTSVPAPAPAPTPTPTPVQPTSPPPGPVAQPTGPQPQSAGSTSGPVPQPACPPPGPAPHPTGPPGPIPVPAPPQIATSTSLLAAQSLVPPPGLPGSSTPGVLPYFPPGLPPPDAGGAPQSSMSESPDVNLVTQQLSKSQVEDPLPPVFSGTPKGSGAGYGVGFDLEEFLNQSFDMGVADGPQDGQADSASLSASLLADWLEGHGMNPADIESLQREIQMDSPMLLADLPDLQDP

[5] = tested on: Hepatitis C virus NS3 helicase; experiment: HCV NS3 helicase inhibitors, primary screen, biochemical, fluorescence polarization, LOPAC1280 library (AID 687035; in the data active = inhibition above about 37%); conditions: Purified HCV NS3 helicase, Cy5-dT15 ssDNA binding fluorescence polarization; stronger effect = higher value; concentration not given here
[6] = Cy5 fluorescence quenching or enhancement artefacts, artefact control for HCV NS3 helicase inhibitor project, biochemical, LOPAC1280 (AID 687037; call rule not given here); conditions: Cy5-DNA-NS3h complex fluorescence interference counterscreen
[7] = viability rescue of complex I mutant cybrids, primary screen, cell-based, galactose medium, ATP luminescence (AID 1645843;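 active = z-score of at least 1.8 in each of two replicates, scored against plate mean and spread of sample wells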;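 note: positive z means more ATP and so rescue of galactose-driven cybrid death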); conditions: complex I mutant cybrid cells, 72 h, stronger effect = higher value
[8] = MELAS cybrid survival, CellTiter-Glo 48 h, stronger effect = higher value
[9] = Rieske KO mouse fibroblast survival, CellTiter-Glo 72 h

C[C@@H]1CCN(C(=O)C(CCCN=C(N)N)NS(=O)(=O)c2cccc3c2NC[C@H](C)C3)C(C(=O)O)C1 (stereo partly specified)
outcome [1]: inactive

Nc1nc(CC(=O)Nc2ccc(CCNC[C@H](O)c3ccccc3)cc2)cs1
z-score [2, 8]: 0.235 (inactive)
z-score [2, 9]: 0.0504

CC(C)CC(NP(=O)(O)OC1OC(C)C(O)C(O)C1O)C(=O)NC(Cc1c[nH]c2ccccc12)C(=O)O (stereo unspecified)
z-score [2, 8]: -0.408 (inactive)
z-score [2, 9]: 0.685

C#C[C@]1(OC(C)=O)CC[C@H]2[C@@H]3CCC4=CC(=NO)CC[C@@H]4[C@H]3CC[C@@]21CC
z-score [2, 8]: 0.995 (inactive)
z-score [2, 9]: 0.685

O=C(Nc1cc(C(F)(F)F)cc(C(F)(F)F)c1)Nc1c(Br)cc(Br)cc1-c1nn[nH]n1
outcome [1]: inactive

C/C=C/C1=C(C(=O)O)N2C(=O)[C@@H](NC(=O)[C@H](N)c3ccc(O)cc3)[C@H]2SC1
z-score [2, 8]: -0.679 (inactive)
z-score [2, 9]: -1.17
remaining NAD [3]: 10 nM (inactive)
luciferase signal [4]: 48 AU (inactive)

CO/N=C(\C(=O)N[C@@H]1C(=O)N2C(C(=O)OC(C)OC(C)=O)=C(COC(N)=O)CS[C@H]12)c1ccco1 (stereo partly specified)
z-score [2, 8]: 0.525 (inactive)
z-score [2, 9]: 0.0681
remaining NAD [3]: 10 nM (inactive)

COc1cccc2c1C(=O)c1c(O)c3c(c(O)c1C2=O)C[C@@](O)(C(=O)CO)C[C@@H]3O[C@@H]1C[C@H](N)[C@@H](O)[C@H](C)O1
z-score [2, 8]: 6.67 (active)
z-score [2, 9]: -1.72

CCOC([O-])=Nc1c[n+](N2CCOCC2)no1
inhibition [5]: -3% (inactive)
fluorescence ratio (interference) [6]: 1 (inactive)
outcome [1]: inactive

O=C(/C=C/c1ccc(O)cc1)CC(=O)/C=C/c1ccc(O)cc1
outcome [1]: inactive

COC(=O)c1c(NC(=O)C2CCOC2)c2cc(NC(C)CO)cnc2n1CCCc1ccccc1 (stereo unspecified)
z-score [2, 8]: -1.11 (inactive)
z-score [2, 9]: 1.02
z-score [7]: -0.185 (inactive)

NC(=S)c1ccc[n+]([C@@H]2O[C@@H](COP(=O)(O)OP(=O)(O)OC[C@H]3O[C@@H](n4cnc5c(N)ncnc54)C(OP(=O)(O)O)[C@H]3O)C(O)C2O)c1 (stereo partly specified)
outcome [1]: inactive

CCc1cc(C(=O)N2CC(=O)N(Cc3ccc(OC)cc3)CC(OCc3ccncc3)C2)n(C)n1 (stereo unspecified)
z-score [2, 8]: -0.128 (inactive)
z-score [2, 9]: -0.65
z-score [7]: 0.77 (inactive)

CNCC[C@@H](Oc1cccc2ccccc12)c1cccs1
z-score [2, 8]: -0.177 (inactive)
z-score [2, 9]: 0.977

COc1ccc(C[C@@H]2c3cc(OC)c(OC)cc3CC[N@+]2(C)CCC(=O)OCCCCCOC(=O)CC[N@@+]2(C)CCc3cc(OC)c(OC)cc3[C@H]2Cc2ccc(OC)c(OC)c2)cc1OC
z-score [2, 8]: -1.09 (inactive)
z-score [2, 9]: -0.143

CC(=O)[C@@]12OC(C)(c3ccccc3)O[C@@H]1C[C@H]1[C@@H]3CCC4=CC(=O)CC[C@]4(C)[C@H]3CC[C@@]12C (stereo partly specified)
z-score [2, 8]: 0.905 (inactive)
z-score [2, 9]: 1.8

N[C@@H](C(=O)N[C@@H]1C(=O)N2C(C(=O)O)=C(Cl)CC[C@H]12)c1ccccc1
z-score [2, 8]: 0.0513 (inactive)
z-score [2, 9]: -0.0591

COc1cc(Br)c(C[N+]2(CCOCCC3CC[C@H]4C[C@@H]3C4(C)C)CCOCC2)cc1OC (stereo partly specified)
z-score [2, 8]: -1.55 (inactive)
z-score [2, 9]: 0.547

CCC(C)CCCC(=O)N[C@@H](CCN)C(=O)N[C@H](C(=O)N[C@@H](CCN)C(=O)N[C@H]1CCNC(=O)[C@H]([C@@H](C)O)NC(=O)[C@H](CCN)NC(=O)[C@H](CCN)NC(=O)[C@H](CC(C)C)NC(=O)[C@@H](CC(C)C)NC(=O)[C@H](CCN)NC1=O)[C@@H](C)O (stereo partly drawn) ({Heptanoyl(5-Me)}-[Dab]T[Dab][Dab][Dab][dL]L[Dab][Dab]T; lactam 4-C)
z-score [2, 8]: -0.0594 (inactive)
z-score [2, 9]: 0.188

CC=C(C)C(=O)O[C@H]1[C@H](OC(C)=O)C2(CO)C(CC1(C)C)C1=CCC3C4(C)CCC(OC5O[C@H](C(=O)O)[C@@H](O[C@@H]6O[C@H](CO)[C@@H](O)[C@H](O)[C@H]6O)[C@H](O)[C@H]5O[C@@H]5O[C@H](CO)C(O)[C@H](O)[C@H]5O)[C@](C)(CO)C4CCC3(C)[C@]1(C)C[C@H]2O (stereo partly specified)
z-score [2, 8]: 0.702
z-score [2, 9]: 2.95

CN1[C@@H]2CC[C@@H]1CC(OC(=O)C(CO)c1ccccc1)C2 (stereo partly specified)
z-score [2, 8]: 0.0633 (inactive)
z-score [2, 9]: -0.0663

CC(C)CN1CC(OCc2cccc(F)c2)CN(C(=O)c2cccc(N3CCNC3=O)c2)CC1=O (stereo unspecified)
z-score [2, 8]: -0.284 (inactive)
z-score [2, 9]: -0.354
z-score [7]: 0.795 (inactive)

C[C@H]1NC(=O)[C@@H]2C[C@H](NC(=O)c3cnn(-c4ccccc4)c3C(F)(F)F)CN2C1=O
z-score [2, 8]: 0.896 (inactive)
z-score [2, 9]: -0.434
z-score [7]: -1.26 (inactive)

CCc1nc(CNc2cc(C(=O)Nc3ccc4c(c3)CCC4)cc(S(=O)(=O)NC)c2)c(C)[nH]1
z-score [2, 8]: -0.12 (inactive)
z-score [2, 9]: -0.343
z-score [7]: 0.065 (inactive)

Cc1cc(-c2cc3c(n(Cc4cccnc4)c2=O)CCN(C(=O)c2n[nH]c4c2CCC4)C3)ccc1F
z-score [2, 8]: -0.505
z-score [2, 9]: 4.42
z-score [7]: -1.53 (inactive)

C[C@H](O)[C@H]1NC(=O)[C@@H]2C[C@H](NC(=O)Nc3cccc(F)c3)CN2C1=O
z-score [2, 8]: 0.0941 (inactive)
z-score [2, 9]: 0.103
z-score [7]: -0.26 (inactive)

CCc1cc(C(=O)N2CCc3c(c(C(=O)N4CCN(c5ccccc5)CC4)nn3CC)C2)n(C)n1
z-score [2, 8]: -0.699 (inactive)
z-score [2, 9]: -0.0183
z-score [7]: 0.405 (inactive)

CC(C)CNC(=O)[C@@H]1C[C@H](CN2CCOCC2)CN(Cc2ccccc2)C1
z-score [2, 8]: 0.428 (inactive)
z-score [2, 9]: 0.562
z-score [7]: 0.12 (inactive)

CCN(CC)C(=O)c1cc(-c2ccc(C)s2)cc(S(=O)(=O)N2CCOCC2)c1
z-score [2, 8]: -0.0477 (inactive)
z-score [2, 9]: 0.74
z-score [7]: -0.44 (inactive)

Cc1ccc(S(=O)(=O)N2CCN3C(=O)[C@H](Cc4ccc(Cl)cc4)NC(=O)[C@H]3C2)cc1
z-score [2, 8]: 1.43 (inactive)
z-score [2, 9]: -0.392
z-score [7]: -0.845 (inactive)

COc1cccc(COC2CN(Cc3ccccn3)C(=O)CN(C(=O)c3ccc(C)s3)C2)c1 (stereo unspecified)
z-score [2, 8]: -0.406 (inactive)
z-score [2, 9]: 0.0344
z-score [7]: 0.91 (inactive)

COc1ccc(CN2C(=O)N(C)C3(CCN(Cc4cccn4-c4ccccn4)CC3)C2=O)cc1
z-score [2, 8]: -0.452 (inactive)
z-score [2, 9]: -0.368
z-score [7]: 0.16 (inactive)

COC(=O)c1c(NC(C)=O)c2cc(NCc3sccc3C)cnc2n1CC1CCCO1 (stereo unspecified)
z-score [2, 8]: 0.213 (inactive)
z-score [2, 9]: 0.989
z-score [7]: -0.82 (inactive)

CC(C)OCCNC1CCc2c(c(C(=O)N(C)Cc3ccccc3)nn2C)C1 (stereo unspecified)
z-score [2, 8]: 0.055 (inactive)
z-score [2, 9]: -0.804
z-score [7]: 0.48 (inactive)

Cc1csc(-c2cc(C(=O)NCCN3CCCCC3)cc(S(=O)(=O)N3CCOCC3)c2)c1
z-score [2, 8]: 0.0708 (inactive)
z-score [2, 9]: -0.233
z-score [7]: -0.485 (inactive)

CCC(C)C(=O)Nc1c(C(=O)OC)n(CC2CCCO2)c2ncc(NC3CCSC3)cc12 (stereo unspecified)
z-score [2, 8]: -0.0694 (inactive)
z-score [2, 9]: 1.01
z-score [7]: -0.775 (inactive)

Cc1ccc(N2CCN(C3CCc4c(c(C(=O)N5CCSCC5)nn4C)C3)CC2)c(C)c1 (stereo unspecified)
z-score [2, 8]: -0.0351 (inactive)
z-score [2, 9]: -0.612
z-score [7]: 0.195 (inactive)

Cc1ccc(-c2cc(C(=O)N3CCSCC3)cc(S(=O)(=O)N3CCOCC3)c2)s1
z-score [2, 8]: -0.321 (inactive)
z-score [2, 9]: -0.0192
z-score [7]: 0.905 (inactive)

COc1ccc(CCn2nc(C(=O)N(C)C)c3c2CCN(C(=O)c2csc4c2CCCC4)C3)cc1
z-score [2, 8]: -0.0604 (inactive)
z-score [2, 9]: -0.104
z-score [7]: 1.47 (inactive)

COCCn1c(C(=O)OC)c(NC(=O)Cc2ccccc2)c2cc(NC(C)CCO)cnc21 (stereo unspecified)
z-score [2, 8]: -0.113 (inactive)
z-score [2, 9]: 0.262
z-score [7]: -0.97 (inactive)
